Results filed as inconclusive are left out. Active and inactive are the calls of the source. Unless noted, the limit is not given here; nearly all actives have AC50 up to about 26 µM.
What was measured:
[1] = viability loss in pontine glioma line – cell-based, SU-DIPG-XVII, MIPE5.0, CellTiter-Glo, qHTS, dose response (AID 1347060); settings: CellTiter-Glo ATP luminescence;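 as to AC50: cells exposed to compound for 48 hours before viability readout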
[2] = growth inhibition of DIPG cells – cell-based, MIPE4.0 library, CellTiter-Glo luminescence, qHTS (AID 1347066; cut-off not given, nearly all actives have AC50 up to about 30 µM;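 also: cells exposed to compound for 48 hours before readout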); settings: SU-DIPG-VI viability, CellTiter-Glo ATP luminescence
[3] = growth inhibition of DIPG cells – cell-based, MIPE5.0 library, qHTS (AID 1347068; cut-off not given, nearly all actives have IC50 up to about 30 µM;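 as to IC50: cells exposed to compound for 48 hours before viability readout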); settings: SU-DIPG-XXV viability
[4] = viability loss in pontine glioma line – cell-based, SU-DIPG-XXV, MIPE5.0, CellTiter-Glo, qHTS, dose response (AID 1347065); settings: CellTiter-Glo ATP luminescence;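 also: cells exposed to compound for 48 hours before ATP readout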
[5] = drug combination growth inhibition, ovarian cancer – cell-based, oncology-focused library, rucaparib conditional, profiling panel (AID 1508598;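 active = normalized viability below 100% at a tested concentration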); settings: patient-derived ovarian cancer cells, CellTiter-Glo viability, 144 h, stronger effect = lower value
[6] = viability loss with induced miR-34 in A549 – imaging, A549 dox-inducible miR-34, nuclei and caspase counts, primary screen (AID 1347080;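 active = compounds whose cell count with miR-34 switched on is under 0.7 times the count with it off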); settings: A549 miR-34 inducible, Hoechst nuclei count, 48 h
[7] = galactose survival enhancers in mitochondrial complex I cybrids – cell-based, galactose medium, ATP luminescence, primary screen (AID 1645843;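 active = z-score of at least 1.8 in each of two replicates, scored against plate mean and spread of sample wells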;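 also: positive z means more ATP and so rescue of galactose-driven cybrid death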); settings: complex I mutant cybrid cells, 72 h, stronger effect = higher value
[8] = JHH-DIPG-1 glioma cell viability, MIPE5.0 library, CellTiter-Glo luminescence, qHTS (AID 1347067); settings: JHH-DIPG-1 glioma viability, CellTiter-Glo ATP luminescence;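 also: cells exposed to compound for 48 hours before readout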
[9] = MELAS cybrid and Rieske KO viability enhancers – cell-based, MELAS cybrids, Rieske KO mouse fibroblasts, CellTiter-Glo, primary screen (AID 1508586;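 active = mean z-score across replicates of 1.96 or higher in either the MELAS or the Rieske mutant cell line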;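 also: z relative to plate mean and SD of compound and empty wells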); settings: low glucose
[10] = stronger effect = lower value, cell number ratio, induced over uninduced
[11] = measured here: relative caspase fold change +Dox/-Dox
[12] = measured here: total cells with miR-34 induction, stronger effect = lower value
[13] = measured here: total cells without miR-34 induction
[14] = MELAS cybrid survival, CellTiter-Glo 48 h, stronger effect = higher value
[15] = Rieske KO mouse fibroblast survival, CellTiter-Glo 72 h

## CCCC1OC2C[C@H]3[C@@H]4CCC5=CC(=O)C=C[C@]5(C)[C@H]4C(O)C[C@]3(C)[C@]2(C(=O)CO)O1 (some centres undefined)
[1]
  outcome: inactive
[2]
  outcome: inactive
[3]
  outcome: inactive

## CN[C@H]1CN(c2ccc3c(=O)c(C(=O)O)cn(-c4nccs4)c3n2)C[C@@H]1OC
[1]
  AC50: 0.762 µM (active)
[4]
  AC50: 4.28 µM (active)
[5]; at 0.000305 µM, OCI-C5x cells, with rucaparib 10 µM, 100% = cells with rucaparib alone
  viability: 118% (inactive)
[5]; at 0.000305 µM, OCI-C5x cells, without rucaparib
  viability: 108% (inactive)
[5]; at 0.000305 µM, OCI-P5x cells, with rucaparib 20 µM, 100% = cells with rucaparib alone
  viability: 98.3% (active)
[5]; at 0.000305 µM, OCI-P5x cells, without rucaparib
  viability: 105% (inactive)
[5]; at 0.00122 µM, OCI-C5x cells, with rucaparib 10 µM, 100% = cells with rucaparib alone
  viability: 121% (inactive)
[5]; at 0.00122 µM, OCI-C5x cells, without rucaparib
  viability: 111% (inactive)
[5]; at 0.00122 µM, OCI-P5x cells, with rucaparib 20 µM, 100% = cells with rucaparib alone
  viability: 92.3% (active)
[5]; at 0.00122 µM, OCI-P5x cells, without rucaparib
  viability: 97.9% (active)
[5]; at 0.00488 µM, OCI-C5x cells, with rucaparib 10 µM, 100% = cells with rucaparib alone
  viability: 107% (inactive)
[5]; at 0.00488 µM, OCI-C5x cells, without rucaparib
  viability: 103% (inactive)
[5]; at 0.00488 µM, OCI-P5x cells, with rucaparib 20 µM, 100% = cells with rucaparib alone
  viability: 100% (inactive)
[5]; at 0.00488 µM, OCI-P5x cells, without rucaparib
  viability: 98.6% (active)
[5]; at 0.0195 µM, OCI-C5x cells, with rucaparib 10 µM, 100% = cells with rucaparib alone
  viability: 110% (inactive)
[5]; at 0.0195 µM, OCI-C5x cells, without rucaparib
  viability: 110% (inactive)
[5]; at 0.0195 µM, OCI-P5x cells, with rucaparib 20 µM, 100% = cells with rucaparib alone
  viability: 93.2% (active)
[5]; at 0.0195 µM, OCI-P5x cells, without rucaparib
  viability: 95.3% (active)
[5]; at 0.0781 µM, OCI-C5x cells, with rucaparib 10 µM, 100% = cells with rucaparib alone
  viability: 110% (inactive)
[5]; at 0.0781 µM, OCI-C5x cells, without rucaparib
  viability: 92.5% (active)
[5]; at 0.0781 µM, OCI-P5x cells, with rucaparib 20 µM, 100% = cells with rucaparib alone
  viability: 91.4% (active)
[5]; at 0.0781 µM, OCI-P5x cells, without rucaparib
  viability: 91.4% (active)
[5]; at 0.313 µM, OCI-C5x cells, with rucaparib 10 µM, 100% = cells with rucaparib alone
  viability: 143% (inactive)
[5]; at 0.313 µM, OCI-C5x cells, without rucaparib
  viability: 119% (inactive)
[5]; at 0.313 µM, OCI-P5x cells, with rucaparib 20 µM, 100% = cells with rucaparib alone
  viability: 79.7% (active)
[5]; at 0.313 µM, OCI-P5x cells, without rucaparib
  viability: 62.5% (active)
[5]; at 1.25 µM, OCI-C5x cells, with rucaparib 10 µM, 100% = cells with rucaparib alone
  viability: 154% (inactive)
[5]; at 1.25 µM, OCI-C5x cells, without rucaparib
  viability: 118% (inactive)
[5]; at 1.25 µM, OCI-P5x cells, with rucaparib 20 µM, 100% = cells with rucaparib alone
  viability: 63.6% (active)
[5]; at 1.25 µM, OCI-P5x cells, without rucaparib
  viability: 41.5% (active)
[5]; at 5 µM, OCI-C5x cells, with rucaparib 10 µM, 100% = cells with rucaparib alone
  viability: 9.22% (active)
[5]; at 5 µM, OCI-C5x cells, without rucaparib
  viability: 12.6% (active)
[5]; at 5 µM, OCI-P5x cells, with rucaparib 20 µM, 100% = cells with rucaparib alone
  viability: 9.42% (active)
[5]; at 5 µM, OCI-P5x cells, without rucaparib
  viability: 6.69% (active)

## Cc1c(O)cccc1C(=O)NC(CSc1ccccc1)C(O)CN1CC2CCCCC2CC1C(=O)NC(C)(C)C (centres undefined)
[1]
  AC50: 20.9 µM (active)
[4]
  AC50: 20.9 µM (active)
[3]
  IC50: 18.6 µM (active)
[6]; [10]
  fold change: 1.31 (inactive)
[6]; [11]
  fold change: 0.935
[6]; [12]
  cell count: 2190
[6]; [13]
  cell count: 1680
[7]
  z-score: -1.88 (inactive)

## O=C(/C=C/N1C[C@H]2C[C@@H]1CN2c1ccccn1)c1ccccc1O
[1]
  outcome: inactive
[8]
  outcome: inactive

## C[C@H](NC(=O)CCC(F)(F)F)C(=O)N[C@@H]1C(=O)N(CCO)c2ncccc2-c2ccccc21
[1]
  outcome: inactive
[8]
  outcome: inactive

## COc1cc(C(N)=O)ccc1NC(=O)[C@@H]1N[C@@H](CC(C)(C)C)[C@@]2(C(=O)Nc3cc(Cl)ccc32)[C@H]1c1cccc(Cl)c1F
[1]
  AC50: 23.5 µM (active)
[8]
  AC50: 23.5 µM (active)
[3]
  IC50: 16.6 µM (active)

## [O-][n+]1cccc(-c2nc3c(Cl)cccc3cc2[C@@H](Nc2ncnc3cccnc23)C(F)(F)F)c1
[1]
  outcome: inactive
[8]
  outcome: inactive

## Nc1nc(OC(c2ccc(-c3cccc(F)c3)cc2)C(F)(F)F)cc(-c2ccc(C[C@H](N)C(=O)O)cc2)n1 (some centres undefined)
[1]
  outcome: inactive
[4]
  outcome: inactive
[3]
  outcome: inactive

## CN(C)c1ccc(Nc2nc(N)n(C(=O)c3c(F)cccc3F)n2)cc1
[1]
  AC50: 8.33 µM (active)
[4]
  AC50: 5.25 µM (active)
[3]
  IC50: 14.8 µM (active)

## CO[C@@H]1[C@H](N(C)C(=O)c2ccccc2)C[C@H]2O[C@]1(C)n1c3ccccc3c3c4c(c5c6ccccc6n2c5c31)C(=O)NC4
[1]
  AC50: 1.66 µM (active)
[2]
  outcome: inactive

## COC(=O)[C@H]1[C@@H](O)[C@@]2(O)c3c(OC)cc(O[C@@H]4O[C@@H]([C@@H](O)CO)CO[C@H]4OC)cc3O[C@@]2(c2ccc(OC)cc2)[C@@H]1c1ccccc1
[1]
  AC50: 8.33 µM (active)
[4]
  AC50: 5.25 µM (active)
[3]
  outcome: inactive

## [2H]C([2H])(Nc1nc(-c2ccccc2C([2H])(C([2H])([2H])[2H])C([2H])([2H])[2H])ncc1C)c1ccc(-n2ccnn2)cc1
[1]
  outcome: inactive
[4]
  outcome: inactive
[3]
  outcome: inactive

## CCCc1cc(C)[nH]c(=O)c1CNC(=O)c1cc(-c2ccc(N3CCN(C(C)C)CC3)nc2)cc2c1cnn2C(C)C
[1]
  AC50: 26.3 µM (active)
[4]
  AC50: 20.9 µM (active)
[8]
  AC50: 14.8 µM (active)
[6]; [10]
  fold change: 0.939 (inactive)
[6]; [11]
  fold change: 0.565
[6]; [12]
  cell count: 6600
[6]; [13]
  cell count: 7030
[9]; [14]
  z-score: 0.696 (inactive)
[9]; [15]
  z-score: -0.809

## NC(=O)C1=C(O)[C@@]2(O)C(=O)C3=C(O)c4c(O)cccc4C[C@H]3C[C@H]2CC1=O
[1]
  AC50: 18.6 µM (active)
[8]
  AC50: 14.8 µM (active)
[3]
  outcome: inactive

## COCCOC(=O)N1CCN(S(=O)(=O)c2cc(F)c(Oc3ccc(Cl)cc3)c(F)c2)C(C(=O)NO)C1 (centres undefined)
[1]
  outcome: inactive
[8]
  AC50: 16.6 µM (active)
[3]
  IC50: 20.9 µM (active)

## CC(Nc1ncnc2nc[nH]c12)c1cc2cccc(Cl)c2c(=O)n1-c1ccccc1 (centres undefined)
[1]
  AC50: 18.6 µM (active)
[4]
  AC50: 18.6 µM (active)
[6]; [10]
  fold change: 0.872 (inactive)
[6]; [11]
  fold change: 0.835
[6]; [12]
  cell count: 6590
[6]; [13]
  cell count: 7550
[9]; [14]
  z-score: -0.147 (inactive)
[9]; [15]
  z-score: -0.173

## COCCN1CCN(Cc2ccc(-c3n[nH]c4c3C(=O)c3c(NC(=O)NN5CCOCC5)cccc3-4)cc2)CC1
[1]
  AC50: 0.295 µM (active)
[4]
  AC50: 0.235 µM (active)
[3]
  IC50: 0.263 µM (active)

From PubChem BioAssay
